Screening results: PubChem BioAssay, several laboratories
This excerpt belongs to a sample that is enriched for hits.
RT RNaseH block = inhibitors of HIV-1 reverse transcriptase RNase H; RT-RNase H RNA/DNA duplex cleavage, fluorescence; inhibition, % at 10 µM; P04585; AID 565; 1.9% of 65,000 active; in the data active means inhibition above about 50%
RmlCD inh mix = inhibitors of RmlC and RmlD coupled enzymes; AID 1532; 0.39% of 110,000 active; inhibition, % at 5.5 µM; RmlC/RmlD coupled enzyme inhibition, 384-well mixture HTS; in the data active means inhibition above about 30%, passing the limit was not always enough; inconclusive means no clear call, values can overlap the other calls
Starred values were filed as active, the others as inactive.

`CCC1(CC)C(=O)C2=C3C1[C@H](C(=O)OC)CC(C(=O)OC)C[C@H]3[C@H]1C(=O)N(c3ccccc3)C(=O)[C@H]1[C@H]2C` (stereo partly drawn) gave RmlCD inh mix -3.
Screening O=C(Nc1nnc(-c2ccccc2)o1)c1nc2ccccc2s1 returned RT RNaseH block 66* and RmlCD inh mix 29.
Screening CC1=CC(c2ccc(Cl)cc2)n2nc(NS(=O)(=O)c3ccc(C)cc3)nc2N1 (stereo not drawn) returned RmlCD inh mix 22.
Screening N/C(=N\OC(=O)C1CCCCC1)c1cccnc1 returned RmlCD inh mix 6.
Screening CN1C[C@@H]2C(c3ccc(C(F)(F)F)cc3)C3(c4cccnc4)CC2(C3)[C@H]1c1ccccc1 (stereo partly drawn) returned RmlCD inh mix -17.
Screening COC(=O)c1sc2ccccc2c1N returned RT RNaseH block 54* and RmlCD inh mix -5.
For Cn1c(-c2cc3ccc(OC(=O)C(C)(C)C)cc3oc2=O)nc2ccccc21 the results were RmlCD inh mix -41.
`Cn1c(=O)n(C)c2cc(S(=O)(=O)N3CCOCC3)ccc21` gave RT RNaseH block -6 and RmlCD inh mix 3.
Screening COc1ccc(C2C=C(c3ccccc3)Nc3nc(NC(C)=O)nn32)cc1 (stereo not drawn) returned RmlCD inh mix 40*.
Screening CSc1nc(Cl)cc(N(CCO)CCO)n1 returned RmlCD inh mix 8.
`COc1cccc2cc3c(=O)n(-c4ccccc4)nc-3oc12` gave RT RNaseH block 53* and RmlCD inh mix -22.
For CC1Cc2ccccc2N1Cc1nc2cc(Cl)ccc2c(=O)[nH]1 (stereo not drawn) the results were RmlCD inh mix -15.
Screening CCN(CC)C(=O)c1sc2nc(-c3cccs3)cc(-c3cccs3)c2c1N returned RT RNaseH block 52*.
`CCCCCC(C)n1[nH]c(=O)cc1N` (stereo not drawn) gave RmlCD inh mix -7.
Screening CC(C)n1c(SCCCc2ccccc2)nc2c1c(=O)[nH]c(=O)n2C returned RT RNaseH block 56* and RmlCD inh mix -1.
Screening CCn1c(COc2ccc3c(c2)CCCC3)nnc1SCC(=O)Nc1nccs1 returned RT RNaseH block 62* and RmlCD inh mix 10.
CC1=CCC(COC(=O)Nc2ccccc2)CC1 (stereo not drawn) was read as RT RNaseH block -5 and RmlCD inh mix 2.
Cc1cc(C(=O)CSc2nnc(-c3cccs3)n2Cc2ccccc2)c(C)n1C was read as RT RNaseH block -47 and RmlCD inh mix -13.
CCN1CCN(C(CNS(=O)(=O)c2ccc(OC)cc2)c2cccnc2)CC1 (stereo not drawn) was read as RT RNaseH block -5 and RmlCD inh mix -4.
Cc1ccc(-c2nnc(N3CCCCC3)c3ccccc23)cc1S(=O)(=O)N1CCN(C)CC1 was read as RT RNaseH block -12 and RmlCD inh mix 13.
For COc1cc(-c2nn3c(-c4ccccc4)nnc3s2)cc(OC)c1OC the results were RT RNaseH block -6 and RmlCD inh mix 15.
For CCCCN(C)C(=O)c1oc2ccc(S(=O)(=O)N3CCCCCC3)cc2c1C the results were RT RNaseH block -37 and RmlCD inh mix -50.
Screening COc1ccc(-c2cn3c(C)c(C(=O)Nc4cccc(C)n4)sc3n2)cc1 returned RT RNaseH block 51* and RmlCD inh mix -11.
For CCCN1C(=O)SC(CC(=O)Nc2ccc(Br)cc2)C1=O (stereo not drawn) the results were RT RNaseH block -3 and RmlCD inh mix 6.
COc1ccc(-n2nc3c(c2NC(=O)c2c(F)cccc2Cl)CS(=O)C3)cc1 (stereo not drawn) was read as RT RNaseH block -7 and RmlCD inh mix -10.
For C/C(=N\O)C(=O)C(CN1CCCCC1)CN1CCCCC1 the results were RT RNaseH block 51* and RmlCD inh mix -4.
For CCSc1nc2sc3c(c2c2nnc(SCC(=O)NCc4ccco4)n12)CCCC3 the results were RT RNaseH block -1.
CCOc1cc(/C=N\NC(=O)c2ccc(NC(=O)CC)cc2)ccc1OC(=O)c1ccccc1 was read as RmlCD inh mix -7.
For COC(=O)c1c(N)n(CCCN2CCOCC2)c2nc3ccccc3nc12 the results were RmlCD inh mix -6.
For CCCCC(c1nnnn1CCOC)N1CCN(c2cccc(OC)c2)CC1 (stereo not drawn) the results were RT RNaseH block -16 and RmlCD inh mix 14.
For CCOc1nc(Nc2ccc(-c3nc4ccccc4o3)cc2)nc(N2CCOCC2)n1 the results were RT RNaseH block -10.
`C=CCn1c(SCC(=O)Nc2ccccc2OC)nnc1-c1ccco1` gave RT RNaseH block 7 and RmlCD inh mix 30.
COc1cc(NC(=O)c2cccs2)c(OC)cc1NC(=O)CCn1nnc2ccccc21 was read as RT RNaseH block -2 and RmlCD inh mix -1.
For O=C(CNC(=O)Cc1ccccc1)NCC(=O)OCc1ccc(C(=O)c2ccccc2)cc1 the results were RmlCD inh mix 20.
CCc1nnc(NC(=O)CSc2nnc(COc3ccccc3)n2Cc2ccccc2)s1 was read as RT RNaseH block 4 and RmlCD inh mix 7.
Cc1c(C(=O)NC2=NCCS2)oc2ccccc12 was read as RT RNaseH block -17 and RmlCD inh mix 8.
COCCCn1c2nc3ccccc3nc2c2c(=O)n(Cc3ccccc3Cl)cnc21 was read as RT RNaseH block 16 and RmlCD inh mix 75*.
